# Measured values as given in PubChem BioAssay.
# The source made the active and inactive calls.
# Assays:
# [1] = tested on: Human papillomavirus type 1a protein E7 (residues 44-93); assay: small molecules binding HPV E7 44-93 – biochemical, small-molecule microarray, residues 44-93, 635 nm fluorescence, primary screen (AID 1108); settings: fluorescence 635 nm, higher = more signal;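 note: E7 fragment applied at 1 µg/mL in TBST for 1 h at 4 C; score combines spot fluorescence with its signal to noise ratio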
# [2] = hepatitis C replication reporter changes, two-sided – Huh7 cells, luciferase reporter, HCV replication inhibitor project, primary screen (AID 1109); settings: Huh7 HCV replicon luciferase reporter, 48 h; higher = more signal;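 note: huh7 hepatoma cells harbouring a luciferase neomycin HCV replicon reporter; luciferase luminescence as measure of HCV replicon replication; test concentration not given here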
# [3] = molecular target: Left-right determination factor 2 (Homo sapiens) (UniProt O00292); assay: small molecules binding LEFTY2 protein – biochemical, small-molecule microarray, 635 nm fluorescence scan, primary screen (AID 1110); settings: higher = more signal
# [4] = molecular target: Calmodulin-1 (Homo sapiens) (UniProt P0DP23); assay: small molecules binding calmodulin-1 with EGTA – biochemical, small-molecule microarray, Cy5-labelled CALM1, profiling panel (AID 1111); settings: Cy5-CALM1 binding fluorescence, higher = more signal;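 note: labelled calmodulin applied in Tris saline Tween buffer holding calcium plus EGTA and DTT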
# [5] = molecular target: Calmodulin-1 (Homo sapiens) (UniProt P0DP23); assay: small molecules binding Ca-loaded calmodulin-1 – biochemical, small-molecule microarray, Cy5-labelled CALM1, plus calcium, artefact control for SMM control-protein annotation, profiling panel (AID 1112); settings: Cy5-CALM1 binding fluorescence, higher = more signal;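 note: score merges spot fluorescence with signal to noise from triplicate slides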
# [6] = probe aWnt5a binding to arrayed compounds – biochemical, biotinylated probe, 635/667 nm fluorescence, primary screen (AID 1113); settings: small-molecule microarray, higher = more signal;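 note: score merges 667 nm fluorescence intensity with signal-to-noise per printed feature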
# [7] = probe aShh binding to arrayed compounds – biochemical, biotinylated probe, 635/667 nm fluorescence, primary screen (AID 1114); settings: small-molecule microarray, higher = more signal;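 note: probe is biotin-labelled aShh protein from a stem cell growth factor screen; measures binding of labelled protein to compounds printed on the slide; score merges feature fluorescence at 667 nm with signal-to-noise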
# [8] = probe aNog binding to arrayed compounds – biochemical, biotinylated probe, 635/667 nm fluorescence, primary screen (AID 1115); settings: small-molecule microarray, higher = more signal;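 note: probe is biotinylated aNog protein used at 0.15 µg/mL for 1 h at 4 C; z-score combines 667 nm fluorescence of each spot with its signal to noise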
# [9] = molecular target: Torsin-1A-interacting protein 1 (Homo sapiens) (UniProt Q5JTV8); assay: compound microarray binding of lysate hLAP1 – cell lysate, small-molecule microarray, COS7 lysate, 635/667 nm fluorescence, primary screen (AID 1116); settings: 635 nm fluorescence, higher = more signal
# [10] = molecular target: Alpha-bungarotoxin (Bungarus multicinctus) (UniProt P60615); assay: compounds binding labelled alpha-BTX control protein – biochemical, small-molecule microarray, Alexa647 label, 635/667 nm fluorescence, artefact control for SMM control protein annotation, profiling panel (AID 1117); settings: alpha-BTX-A647 binding fluorescence, higher = more signal
# Albumin (Bos taurus) = Albumin (Bos taurus) (UniProt P02769); assay: compounds binding labelled BSA control protein – biochemical, small-molecule microarray, Alexa647 label, 635/667 nm fluorescence, artefact control for SMM control protein annotation, profiling panel (AID 1118); settings: BSA-A647 binding, fluorescence 635 nm, higher = more signal;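 note: score merges 667 nm emission intensity and signal-to-noise per printed compound spot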
# [11] = probe aXIP binding to arrayed compounds – biochemical, NeuroSMM set, 635/667 nm fluorescence, primary screen (AID 1119); settings: small-molecule microarray, higher = more signal, called active from +8 up or from −8 down;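 note: probe is the protein aXip251-270 applied at 1 µg/mL to compound-printed slides; binding of probe to printed compounds measured as 667 nm fluorescence plus signal to noise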
# [12] = probe aNOTCH3 binding on compound microarray – biochemical, small-molecule microarray, 635/667 nm fluorescence, primary screen (AID 1120); settings: higher = more signal;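 note: probe is a biotin-tagged antibody raised against NOTCH3 rather than NOTCH3 protein; score merges spot fluorescence near 667 nm with spot signal to noise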
# [13] = probe aNOTCH2 binding on compound microarray – biochemical, small-molecule microarray, 635/667 nm fluorescence, primary screen (AID 1121); settings: higher = more signal;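 note: score merges feature fluorescence read at 667 nm with its signal to noise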
# [14] = molecular target: Carbonic anhydrase 2 (Homo sapiens) (UniProt P00918); assay: compounds binding carbonic anhydrase 2 – biochemical, small-molecule microarray, Alexa647-labelled CAII, profiling panel (AID 1122); settings: CAII-A647 binding fluorescence, higher = more signal
# [15] = COS7 lysate on small-molecule microarray, probe aHis, 635 nm (AID 1123); settings: COS7 cell lysate, fluorescence, higher = more signal;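 note: z-score combines 667nm fluorescence intensity with signal-to-noise per printed compound spot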
# [16] = probe aLAP1 signal on lysate-treated microarray – cell lysate, small-molecule microarray, COS7 lysate, primary screen (AID 1124); settings: probe aLAP1, fluorescence, higher = more signal;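 note: lysate comes from COS7 cells expressing LAP1 and is applied at 0.3 µg/mL; score merges spot fluorescence near 667 nm with signal-to-noise over triplicate slides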
# Sam68 (KHDRBS1) = assay: compounds binding KHDRBS1 protein – biochemical, small-molecule microarray, 635 nm fluorescence, primary screen (AID 1125); settings: higher = more signal;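 note: score merges 667 nm channel intensity with signal to noise over triplicate slides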
# [17] = tested on: Chordin-like protein 2 (CHRDL2); assay: compounds binding chordin-like 2 – biochemical, small-molecule microarray, 635 nm fluorescence, primary screen (AID 1126); settings: fluorescence 635 nm, higher = more signal;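 note: printed compound slides probed with Chrdl2 protein at 4 µg/mL for 1 h at 4 C; score merges 667 nm emission intensity with signal to noise over three replicate slides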
# [18] = molecular target: Concanavalin-A (Canavalia ensiformis) (UniProt P02866); assay: compounds binding concanavalin A lectin – biochemical, small-molecule microarray, Alexa647 label, 635 nm, artefact control for SMM control protein annotation, primary screen (AID 1127); settings: ConA-A647 binding fluorescence, higher = more signal;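 note: z combines 667 nm emission intensity with signal-to-noise across three replicate slides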
# Chain of Concanavalin-A (Canavalia ensiformis) (P02866 whole entry, looked up): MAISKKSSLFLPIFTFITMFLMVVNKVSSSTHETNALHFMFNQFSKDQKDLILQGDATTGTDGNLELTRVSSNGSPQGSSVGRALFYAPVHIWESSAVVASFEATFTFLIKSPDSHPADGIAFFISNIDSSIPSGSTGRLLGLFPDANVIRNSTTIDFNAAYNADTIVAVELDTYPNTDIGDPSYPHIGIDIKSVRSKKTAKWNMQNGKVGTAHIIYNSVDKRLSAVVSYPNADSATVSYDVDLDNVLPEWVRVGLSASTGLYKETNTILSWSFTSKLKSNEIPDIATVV
# Chain of Left-right determination factor 2 (Homo sapiens) (O00292 whole entry, looked up): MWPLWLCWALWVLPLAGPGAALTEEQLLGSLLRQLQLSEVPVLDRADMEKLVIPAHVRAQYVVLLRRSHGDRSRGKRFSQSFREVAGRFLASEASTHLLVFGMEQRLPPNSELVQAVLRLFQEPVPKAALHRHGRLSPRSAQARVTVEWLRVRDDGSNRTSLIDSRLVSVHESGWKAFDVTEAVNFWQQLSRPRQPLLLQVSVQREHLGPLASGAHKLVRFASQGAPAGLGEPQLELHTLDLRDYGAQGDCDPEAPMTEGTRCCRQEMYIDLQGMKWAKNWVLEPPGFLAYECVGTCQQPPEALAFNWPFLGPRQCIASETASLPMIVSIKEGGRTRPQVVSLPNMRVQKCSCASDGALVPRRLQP
# Chain of Albumin (Bos taurus) (P02769 whole entry, looked up): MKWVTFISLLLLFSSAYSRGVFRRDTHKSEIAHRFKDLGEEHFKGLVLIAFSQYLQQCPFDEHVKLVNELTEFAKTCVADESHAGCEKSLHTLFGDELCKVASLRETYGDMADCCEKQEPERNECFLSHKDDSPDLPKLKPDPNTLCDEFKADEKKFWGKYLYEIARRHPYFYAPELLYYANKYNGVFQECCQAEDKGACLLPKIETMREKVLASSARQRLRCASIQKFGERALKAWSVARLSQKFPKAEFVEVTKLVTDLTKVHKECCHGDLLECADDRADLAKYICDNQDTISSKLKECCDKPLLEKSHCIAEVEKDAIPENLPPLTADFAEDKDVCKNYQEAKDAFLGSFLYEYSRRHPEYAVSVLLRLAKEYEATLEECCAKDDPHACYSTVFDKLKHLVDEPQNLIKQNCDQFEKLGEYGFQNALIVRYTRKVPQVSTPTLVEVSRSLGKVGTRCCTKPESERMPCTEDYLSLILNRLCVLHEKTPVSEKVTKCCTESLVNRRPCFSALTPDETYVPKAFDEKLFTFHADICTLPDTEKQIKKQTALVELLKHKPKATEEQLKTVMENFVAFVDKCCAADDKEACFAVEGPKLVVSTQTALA
# Chain of Torsin-1A-interacting protein 1 (Homo sapiens) (Q5JTV8 whole entry, looked up): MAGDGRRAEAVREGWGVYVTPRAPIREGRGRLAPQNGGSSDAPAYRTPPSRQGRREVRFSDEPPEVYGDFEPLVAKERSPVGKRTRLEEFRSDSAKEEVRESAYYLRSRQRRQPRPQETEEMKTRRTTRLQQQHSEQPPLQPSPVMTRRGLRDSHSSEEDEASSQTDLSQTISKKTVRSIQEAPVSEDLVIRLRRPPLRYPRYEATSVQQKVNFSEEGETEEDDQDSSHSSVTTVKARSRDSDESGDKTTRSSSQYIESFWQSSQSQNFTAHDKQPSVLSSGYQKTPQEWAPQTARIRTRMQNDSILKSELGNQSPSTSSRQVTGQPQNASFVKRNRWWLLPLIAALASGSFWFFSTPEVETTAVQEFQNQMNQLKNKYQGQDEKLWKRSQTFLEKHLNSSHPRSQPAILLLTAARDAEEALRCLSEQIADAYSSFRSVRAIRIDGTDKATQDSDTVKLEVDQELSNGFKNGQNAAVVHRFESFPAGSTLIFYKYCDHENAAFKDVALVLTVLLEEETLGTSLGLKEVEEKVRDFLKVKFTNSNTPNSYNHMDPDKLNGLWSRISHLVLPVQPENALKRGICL
# Chain of Alpha-bungarotoxin (Bungarus multicinctus) (P60615 whole entry, looked up): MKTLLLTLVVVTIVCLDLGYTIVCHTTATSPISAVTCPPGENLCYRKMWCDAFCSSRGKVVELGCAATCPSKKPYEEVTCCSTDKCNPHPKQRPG
SMILES,composite z-score [1],z-score [2],composite z-score [3],composite z-score [4],composite z-score [5],composite z-score [6],composite z-score [7],composite z-score [8],composite z-score [9],composite z-score [10],composite z-score (Albumin (Bos taurus)),composite Z-score [11],composite z-score [12],composite z-score [13],composite z-score [14],composite z-score [15],composite z-score [16],composite z-score (Sam68 (KHDRBS1)),composite z-score [17],composite z-score [18]
CS(=O)(=O)CCOC(=O)C1=CC(c2ccc(CO)cc2)=CC(C2CC2)N(Cc2cc3c(cc2Br)OCO3)C=C1C(=O)OCCS(C)(=O)=O (stereo not given),1.41,-2.3,0.462,1.38,0.23,-0.0124,0.171,0.446,1.18,1.77,0.381,-0.0662 (inactive),0.143,-0.0902,0.618,2.29,0.487,1.3,0.37,0.927
C=CCNC(=O)[C@@H]1[C@H]2C(=O)O[C@H](c3ccccc3)[C@H](c3ccccc3)N2[C@H](c2ccc(O)cc2)[C@@]12C(=O)N(C(=O)OCCOC)c1ccccc12,1.2,-1.43,-0.211,0.922,-0.42,-0.0478,-0.0904,0.215,1.12,2.27,0.752,-0.155 (inactive),-0.0716,-0.143,0.519,2.23,0.334,1.28,-0.49,-0.18
COCCOC(=O)N1C(=O)[C@@]2(c3cc(C#CCNC(N)=O)ccc31)[C@H](c1ccc(O)cc1)N1[C@H](c3ccccc3)[C@H](c3ccccc3)OC(=O)[C@H]1[C@@H]2C(=O)NC[C@H](O)c1ccccc1,0.83,-0.703,0.952,0.288,0.0058,0.0026,-0.119,-0.287,1.1,0.834,-0.302,0.297 (inactive),0.108,-0.0165,0.044,0.956,0.608,1.13,1.38,1.16
CC(C)NC(=O)[C@@H]1c2ccccc2C(=O)N(Cc2ccccc2)[C@H]1c1ccc(CO)cc1,-1.8,-0.777,-1.06,-0.472,0.477,0.115,-0.214,-0.647,1.57,0.181,-0.113,0.601 (inactive),0.0237,-0.0638,0.706,2.01,0.821,-0.598,-1.38,-0.717
COC(=O)[C@]1(Cc2ccccc2N=[N+]=[N-])N=C(c2ccc(OCCCO)cc2)O[C@@H]1c1ccccc1N=[N+]=[N-],-0.0688,-3.52,-0.0072,-0.062,-0.374,-0.129,-0.138,-0.51,0.412,0.019,0.308,-0.47 (inactive),-0.0976,-0.148,0.595,0.794,0.405,-0.255,-0.153,0.725
CCOC(=O)C1=CCC(c2ccc(C#N)cc2)N(S(=O)(=O)c2ccc(C)cc2)C1 (stereo not given),-0.437,-2.66,0.47,2.02,0.536,-0.117,0.109,-0.557,0.479,2.25,0.886,0.356 (inactive),0.1,0.188,0.695,1.63,1.18,1.3,-0.1,1.14
CCCCC(CC)C(O)C1C=CC2C(=O)N(c3ccccc3)C(=O)C2N1Nc1ccccc1 (stereo not given),1.33,-1.71,-0.354,1.25,0.831,0.173,0.108,-0.259,0.886,1.1,0.83,0.392 (inactive),0.206,-0.122,0.665,2.28,0.297,0.883,-0.804,0.964
COCCOC(=O)N1C(=O)[C@@]2(c3cc(C#Cc4ccc(OC)cc4)ccc31)[C@H](C(=O)N1CCN(c3ncccn3)CC1)[C@H]1C(=O)O[C@H](c3ccccc3)[C@H](c3ccccc3)N1[C@@H]2c1ccc(O)cc1,0.519,-1.39,0.0473,0.958,0.217,-0.207,-0.138,-0.366,0.135,0.107,0.259,0.0527 (inactive),-0.112,-0.0277,0.287,0.722,0.232,0.634,-0.0397,0.762
CCCCC=C[C@@H](NC(=O)c1cccs1)c1ccccc1,0.861,-2.74,-0.286,0.524,0.906,-0.124,0.166,-0.269,0.159,0.748,0.84,-0.544 (inactive),0.0435,-0.0116,0.251,1.35,0.369,0.839,-0.406,0.499
C[C@]1(C(=O)NCc2ccccc2)c2ccccc2C(=O)N(Cc2cc(F)cc(C(F)(F)F)c2)[C@H]1c1ccc(CO)cc1,0.376,-0.44,-1.57,-0.595,0.173,-0.0685,0.0469,-0.427,-0.168,0.0471,-0.35,-0.146 (inactive),-0.177,-0.0971,0.699,0.157,0.325,-0.763,-0.786,-0.871
C=C(CCCC)C(=O)CC[C@H](OC(=O)c1cccnc1)c1cccc(OCCO)c1,0.343,-3.04,0.0112,-0.538,-0.993,-0.0107,-0.0035,-0.356,0.479,-0.0331,-0.39,0.087 (inactive),-0.0242,-0.14,0.771,-0.112,0.0948,0.269,0.225,-0.106
